Assay outcomes deposited in PubChem BioAssay by several laboratories.
OPRM1-OPRD1 ag: agonists of human mu-delta opioid receptor heterodimerization; P35372+P41143; cells, OPRM1-OPRD1 heterodimerization, luminescence; activation, % at 9.3 µM; 340,000 compounds, 0.3% hits; AID 504326
PolyA inh: blocks polyadenylation in yeast reporter cells. 300,000 compounds, 0.02% hits. AID 1875. S. cerevisiae SKY197-pL101 polyadenylation reporter, beta-gal luminescence; efflux-impaired pdr1/pdr3 knockout yeast; score 100 = 6 SD above DMSO. activity score, % at 12 µM;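 active = lowest replicate activity score at least 50, where 100 means six control SD above control mean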;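 note: yeast exposed to compound for 9 h at 30 °C; higher score means more reporter readthrough which indicates perturbed polyadenylation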
MOR-DOR inv ag: mu-delta opioid heterodimer inverse agonism; P35372+P41143; cell-based MOR-DOR heterodimer luminescence; inhibition, % at 9.3 µM; 340,000 compounds, 0.21% hits; in the data active = inhibition above about 22%, passing the limit was not always enough
HTR5A inv ag: inverse agonist of human HTR5A in OPRM1-OPRD1 counter-screen; AID 504634; inhibition, % at 9.3 µM; HTR5A cell line, luminescence, inverse agonism; 340,000 compounds, 0.083% hits; in the data active = inhibition mostly above about 23%, no sharp cut-off; inactive = mostly below about 18%
NALP1 inh: blocks the NALP1 inflammasome reconstituted in yeast. S. cerevisiae NALP1/ASC/caspase-1 growth, X-gal OD620, 72 h. inhibition, % at 10 µM. 280,000 compounds, 0.61% hits. AID 2071; in the data active = inhibition mostly above about 24%, no sharp cut-off; inactive = mostly below about 32%
HTR5A ag ctr: counter-screen for OPRM1-OPRD1 agonists: human HTR5A agonism; AID 504692; HTR5A agonist assay, luminescence, cell-based; activation, % at 9.3 µM; P47898; 340,000 compounds, 0.61% hits; in the data active = activation mostly above about 9.5%, no sharp cut-off; inactive = mostly below about 7.6%
OPRM1-D1 ag cf: confirmation of human OPRM1-OPRD1 heterodimerization agonists | activation, % at 9.3 µM | AID 504904 | shares compounds with OPRM1-OPRD1 ag | cells, MOR-DOR heterodimerization, luminescence complementation | 830 compounds, 45% hits
HTR5A ag ctr2: counter-screen for OPRM1-OPRD1 agonists: human HTR5A agonism; AID 504905; 830 compounds, 8% hits; activation, % at 9.3 µM; HTR5A agonist counterscreen, cell luminescence; shares compounds with OPRM1-OPRD1 ag; in the data active = activation above about 17%
Large screens that a line does not name were inactive (follow-up assays come after a bar, where shown). Compounds with a hit are over-represented: about 1.6% of the library has one in this group of screens. Cut-off read from the data, not from the text of the source, unless noted: active = activation above about 18%; inactive = the rest.

Cc1ccc2[nH]c3c(N4CCc5ccccc5C4)ncnc3c2c1	OPRM1-OPRD1 ag 371.4 | OPRM1-D1 ag cf inactive | HTR5A ag ctr2 19.4
Cc1ccc(Nc2nc(N)nc(CCl)n2)cc1	none (no result: OPRM1-OPRD1 ag, MOR-DOR inv ag, HTR5A inv ag, NALP1 inh, HTR5A ag ctr)
O=C(NCCc1ccc(Cl)cc1)C1CCC(CNc2nc(=S)[nH]c3ccccc23)CC1 (stereo unspecified)	OPRM1-OPRD1 ag 33 | OPRM1-D1 ag cf 36 | HTR5A ag ctr2 inactive
CC(=O)Nc1ccc(NC(=O)c2cc([N+](=O)[O-])cc([N+](=O)[O-])c2)cc1	none
O=C(c1cc(-c2ccc(Br)cc2)n[nH]1)N1CCN(C(=O)c2ccccc2Br)CC1	none
Cc1cc(/C=C2\SC(=S)N(C)C2=O)c(C)n1-c1cccc(O)c1	OPRM1-OPRD1 ag 30.3 | OPRM1-D1 ag cf inactive | HTR5A ag ctr2 inactive
CCC(C)NC(=O)c1cc(S(=O)(=O)N2CCCCC2)c[nH]1 (stereo unspecified)	none
CC(C)(C)c1nnc(NC(=O)CCS(=O)(=O)c2ccccc2)s1	none
Cc1cccc(NC(=O)c2cc(-c3cc(C)c(C)cc3O)n[nH]2)c1	none
CN(C)C(CNC(=O)c1ccc(C(F)(F)F)cc1)c1ccco1 (stereo unspecified)	OPRM1-OPRD1 ag 51.2 | OPRM1-D1 ag cf 52.5 | HTR5A ag ctr2 inactive
Cc1cc(C)cc(Oc2coc3cc(OC(=O)c4cccnc4)ccc3c2=O)c1	OPRM1-OPRD1 ag 22.2 | OPRM1-D1 ag cf inactive | HTR5A ag ctr2 inactive
CC(COc1ccccc1)N1CCC(CO)(CCc2ccccc2)CC1 (stereo unspecified)	OPRM1-OPRD1 ag 176 | OPRM1-D1 ag cf inactive | HTR5A ag ctr2 inactive
S=c1nc(NCCc2ccccc2Cl)c2ccccc2[nH]1	OPRM1-OPRD1 ag 23 | OPRM1-D1 ag cf inactive | HTR5A ag ctr2 inactive
O=C1c2[nH]nc(-c3ccccc3O)c2C(c2ccc(F)cc2)N1Cc1ccco1 (stereo unspecified)	OPRM1-OPRD1 ag 20 | OPRM1-D1 ag cf inactive | HTR5A ag ctr2 inactive
Cc1ccc(CC(=O)NCC(c2ccco2)N(C)C)cc1C (stereo unspecified)	OPRM1-OPRD1 ag 68.5 | OPRM1-D1 ag cf 56.1 | HTR5A ag ctr2 inactive
Cc1ccc(C(=O)C2C(c3ccc(-c4ccccc4[N+](=O)[O-])o3)NC(=O)NC2(O)C(F)(F)F)cc1 (stereo unspecified)	OPRM1-OPRD1 ag 21.2 (no result: NALP1 inh) | OPRM1-D1 ag cf inactive | HTR5A ag ctr2 inactive
Cc1nn(-c2ccccn2)c2c1C(=O)C(Br)CC2 (stereo unspecified)	none (no result: PolyA inh)
CCOC(=O)C1(Cc2ccccc2)CCN(Cc2cccn2-c2nccs2)CC1	OPRM1-OPRD1 ag 27 | OPRM1-D1 ag cf 224 | HTR5A ag ctr2 inactive
CCOC(=O)C1(CCOc2ccccc2)CCN(Cc2cccn2-c2cccnc2)CC1	OPRM1-OPRD1 ag 224 | OPRM1-D1 ag cf 240 | HTR5A ag ctr2 inactive
CC1CCN(S(=O)(=O)c2nnc(NC(=O)c3cccc(Cl)c3)s2)CC1	none
CN(C)CCNC(=O)c1csc(Nc2cccc3ccccc23)n1	none
CC(C)(Oc1ccc(Cl)cc1)C(=O)NCC1CCCO1 (stereo unspecified)	none (no result: NALP1 inh)
Cc1ccc(C)c(N2CCN(S(=O)(=O)c3ccc(-c4ccc(=O)[nH]n4)o3)CC2)c1	OPRM1-OPRD1 ag 20.1 | OPRM1-D1 ag cf inactive | HTR5A ag ctr2 inactive
COCCN(CCOC)C(=O)CSc1ccc(S(=O)(=O)N2CCN(C)CC2)cn1	OPRM1-OPRD1 ag 32 (no result: PolyA inh, NALP1 inh) | OPRM1-D1 ag cf inactive | HTR5A ag ctr2 inactive
O=C(c1cc2cc([N+](=O)[O-])ccc2oc1=O)N1CCN(c2ncccn2)CC1	none
COc1ccccc1N1CCN(C(=O)c2sc3nc(C)nc(N4CCN(c5ccccn5)CC4)c3c2C)CC1	OPRM1-OPRD1 ag 109 | OPRM1-D1 ag cf 134 | HTR5A ag ctr2 inactive
CCOc1ccc(NC(=S)N2CCN(S(=O)(=O)c3ccccc3)CC2)cc1	OPRM1-OPRD1 ag 31 (no result: PolyA inh) | OPRM1-D1 ag cf inactive | HTR5A ag ctr2 inactive
